Assay outcomes as filed in PubChem.
Compounds with a hit are over-represented: about 19% of the library has one in this group of screens.
IL1B secr inh: qHTS for Inhibitors of Inflammasome Signaling: IL-1-beta AlphaLISA Primary Screen; THP-1 LPS/ATP IL-1B secretion, AlphaLISA, 16 h; stronger effect = lower value; activity change, % at 57.5 µM; 360,000 compounds, 4.7% hits; in the data active = activity change below about -50%; inconclusive = mostly about -30% to -49%; also: % is scaled to controls: 0 for no effect and ±100 for the full control effect
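Secreted IL-1B measured by AlphaLISA bead assay after 16 h compound exposure of THP-1 cells; compounds (final up to 57.5 uM) added 1 h before LPS (250 ng/mL) and ATP (1.25 mM) stimulation; lower signal means less secretion.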
DT40 TDP1 CPT: qHTS for Inhibitors of human tyrosyl-DNA phosphodiesterase 1 (TDP1): qHTS in cells in presence of CPT; chicken DT40 Tdp1-/-;hTDP1 cells + 20 nM CPT, ATP luminescence, 48 h; AID 686979, 2013; Potency, µM (highest dose often 46.2 µM), for the others: at the top dose activity change, negative = growth inhibition, usual class: inhibitors; 420,000 compounds, 12% hits; also: potency is read from the fitted curve at half-maximal effect; % is scaled to controls: 0 for no effect and ±100 for the full control effect; nearly all actives have a fitted effect of over 55% in size
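Chicken DT40 Tdp1-/- cells stably complemented with human TDP1 were seeded at 400 cells/well in medium containing 20 nM camptothecin, exposed to pin-transferred compounds, and grown at 37 °C for at least 48 hr. Viability was read as ATP luminescence.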
HepG2 viability: qHTS for Inhibitors of TGF-b: Cytotox Counterscreen; HepG2 CAGA-GFP viability, ATP luminescence, 18 h; AID 588856, 2011; Potency, µM (highest dose often 46.1 µM), for the others: at the top dose activity change, negative = cytotoxicity, usual class: cytotoxic; 410,000 compounds, 0.76% hits; also: potency is read from the fitted curve at half-maximal effect
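HepG2 CAGA-GFP cells (1000/well, DMEM with 1% FBS) received compound, then TGF-beta at 500 pg/mL final, and were incubated 18 hours at 37 degrees C. Viability was read by CellTiter-Glo luminescence. Media-only wells were set as complete cell-killing and DMSO as no toxicity.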
DT40 TDP1 no CPT: qHTS for Inhibitors of human tyrosyl-DNA phosphodiesterase 1 (TDP1): qHTS in cells in absence of CPT | Potency, µM (series often up to 46.2 µM), for inactives: at the highest dose activity change, negative = growth inhibition, usual class: inhibitors | DT40 Tdp1-/- hTDP1 cells, no CPT, ATP luminescence, 48 h | AID 686978, 2013 | 420,000 compounds, 15% hits; also: potency is read from the fitted curve at half-maximal effect; % is scaled to controls: 0 for no effect and ±100 for the full control effect; nearly all actives have a fitted effect of over 55% in size
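Chicken DT40 Tdp1-/- cells complemented with human TDP1, screened without camptothecin (DMSO vehicle only), 400 cells/well. Compounds pin-transferred, cells incubated at 37 °C for at least 48 hr. Growth read as ATP-dependent luminescence (CellTiter-Glo, 30 min at RT).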
TGFb inhibitor: qHTS for Inhibitors of TGF-b | HepG2 CAGA-GFP TGF-b/SMAD3 reporter, GFP fluorescence, 18 h; TGF-beta stimulated, 500 pg/mL final | Potency, µM (doses to about 46.1 µM), for inactives: top-dose activity, negative = inhibition, hits mostly inhibitors | 410,000 compounds, 1.2% hits | AID 588855, 2011; also: potency is read from the fitted curve at half-maximal effect; % is scaled to controls: 0 for no effect and ±100 for the full control effect; nearly all actives have a fitted effect of over 65% in size
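Read-out: total well GFP (ex488/em500-530) summed from mean per-cell fluorescence. Cells: HEPG2 CAGA-GFP, 1% FBS DMEM, 18 h at 37 degrees C with 500 pg/mL final TGF-beta. Unstimulated wells served as the full-inhibition control; stimulated DMSO wells = 0%.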
ASM inhibitor: Inhibitors of Secretory Acid Sphingomyelinase (S-ASM): qHTS; placental ASM, HMU-PC fluorogenic substrate, 60 min; Potency, µM (series often up to 57.5 µM), inactives show at the top dose activity change, negative = inhibition, hits mostly inhibitors; 340,000 compounds, 0.006% hits; also: potency is read from the fitted curve at half-maximal effect
Target sequence (P17405 47-631 limits assumed): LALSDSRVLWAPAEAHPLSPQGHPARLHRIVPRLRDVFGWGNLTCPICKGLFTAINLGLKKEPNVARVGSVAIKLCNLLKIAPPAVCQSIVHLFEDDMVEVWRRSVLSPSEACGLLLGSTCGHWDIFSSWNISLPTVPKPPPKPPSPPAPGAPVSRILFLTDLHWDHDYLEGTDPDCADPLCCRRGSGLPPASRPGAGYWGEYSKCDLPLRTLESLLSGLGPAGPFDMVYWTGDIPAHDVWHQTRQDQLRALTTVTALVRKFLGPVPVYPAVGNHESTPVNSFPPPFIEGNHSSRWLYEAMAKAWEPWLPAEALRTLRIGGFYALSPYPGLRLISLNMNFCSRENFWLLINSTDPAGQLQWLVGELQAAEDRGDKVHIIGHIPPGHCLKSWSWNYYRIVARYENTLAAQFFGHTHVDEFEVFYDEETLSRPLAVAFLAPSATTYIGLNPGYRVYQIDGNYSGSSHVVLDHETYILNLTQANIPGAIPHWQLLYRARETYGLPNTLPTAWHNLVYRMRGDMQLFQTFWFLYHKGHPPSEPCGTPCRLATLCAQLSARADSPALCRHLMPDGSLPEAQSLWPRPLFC
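Steps: dispense placental human ASM, pin compound, wait 10 min at room temperature, add HMU-PC0 substrate at 9 uM final, incubate 60 min at 37 °C, add stop solution raising pH to 10, read fluorescence.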
* hit, by the source's call; u = inconclusive; x = not tested or not shown; ! = not active in a repeat; [ ] = remark or other dose. Unless noted, calls follow the shape of the dose curve; as a rule, active = well fitted curve in the direction sought with a large enough effect; inconclusive = small, poorly fitted or top-dose-only effect, or another doubt; inactive = no such curve, though single readings can be large; an effect the other way counts as inactive or inconclusive.

SMILES | IL1B secr inh | DT40 TDP1 CPT | HepG2 viability | DT40 TDP1 no CPT | TGFb inhibitor | ASM inhibitor
COc1ccc2c(c1)CCc1cnc(-n3ncc(C(=O)NCCCc4ccncc4)c3C)nc1-2 | x | -2.3%[9.04 µM] | x | 18.4µM* | x | x
O=C(NC1CC1)[C@@H]1C[C@H](Sc2nc3ccccc3[nH]2)CN1CC1CCCCC1 | x | -9.4% | x | u | x | x
CC(C)N(C(=O)[C@H]1C[C@H](CC(=O)NCCc2ccccn2)C(=O)N2CCc3c([nH]c4cc(-c5ccco5)ccc34)[C@]12C)C(C)C | u | u | -19.4% | u | u | -23.5%
CCOC(=O)CN1C(=O)S/C(=C/c2ccc(OCc3ccc(C(=O)O)cc3)cc2)C1=O | 9.0 | 2.3% | 2.9% | -5.8% | 4.2% | -2.6%
COc1ccc(CCN(C)C(=O)c2cccc(S(=O)(=O)N3CCN(c4ccc(F)cc4)CC3)c2)cc1OC | -21.3 | 14.6µM* | -38.8% | 16.4µM* | 11.2µM* | -0.9%
Cc1ccc(C)c(NC(=O)CCS(=O)(=O)c2cccc3nsnc23)c1 | x | -11.5% | -13.5% | -8.1% | -1.6% | x
CN(C)c1ccc(/C=C/c2ccnc3c(Cl)cccc23)cc1 | x | 11.2µM* | -34.7% | 7.94µM* | 48.7% | x
CN(C)c1ccc(/C=C/c2nc3ccccc3s2)cc1 | -25.1 | 16.4µM* | -68.6% | 0.1µM* | 12.6µM*! | 69.6%
Cn1ccnc1SCC(=O)c1ccc([N+](=O)[O-])cc1 | -14.7 | 18.4µM* | 2.7% | u | 4.2% | 3.9%
C=CCC(O)(CC=C)C(C)N (stereo not given) | 1.0 | 4.9% | 1.8% | 0.0% | -16.1% | 0.9%
COc1ccc(/C=C2/SC(=S)N(CCCC(=O)Nc3cccc(O)c3)C2=O)cc1 | -78.9* | u | 2.7% | u | u | -20.9%
COc1ccccc1C(=O)NCC(=O)N/N=C/c1cc(Br)ccc1OCc1ccccc1 | -77.7* | u | -16.8% | 23.1µM* | -4.2% | -8.9%
CC(C)c1ccc(C(=O)NCCCNC(=O)c2cnccn2)cc1 | 29.1 | -20.2% | 6.6% | 16.8% | 11.7% | -1.8%
COC(=O)c1sc(N2C(=O)c3oc4ccc(F)cc4c(=O)c3C2c2ccc(C)cc2)nc1C (stereo not given) | x | 1.7% | 31.1% | u | -2.7% | x
CC1CCN(CCc2nc3cc(NC(=O)COc4ccccc4)ccc3n2C)CC1 | -9.4 | u | -8.6% | 7.1% | -12.1% | 2.5%
CC(=O)Nc1ccc(C)cc1-c1nc2ccccc2n(CC(=O)Nc2cc(Cl)ccc2C)c1=O | x | u | 6.7% | 0.9% | -18.5% | x
Cc1cccc(C)c1Cn1c(C)c(C(=O)NCCC#N)sc1=O | 4.3 | -6.2% | -3.7% | -4.8% | -5.2% | x
CCOC(=O)CCCCCC(=O)Nc1ccc2c(c1)C(=O)N([C@@H](C)CO)C[C@H](C)[C@H](CN(C)C(=O)c1ccccc1)OCCCC[C@H](C)O2 | -10.1 | -9.7% | -21.7% | u | -17.6% | x
O=C1C(=O)N(C2CCN(S(=O)(=O)c3ccc(F)cc3)CC2)CCN1Cc1ccccc1 | x | 5.5% | 6.7% | 33.0% | 10.1% | x
CCOC(=O)C[C@H]1c2cc(F)ccc2S(=O)(=O)N1c1ccccc1 | 27.7 | u | 14.4% | u | 9.7% | -1.8%
CC(C)c1ccc(S(=O)(=O)c2nnn3c2nc(N2CCN(C)CC2)c2sccc23)cc1 | x | 16.4µM* | 3.8% | u | 34.3% | x
COc1ccc(S(=O)(=O)NCCc2sc3nc(-c4ccc(C)cc4)nn3c2C)cc1C | x | u | -26.6% | u | u | x
CC(C)c1ccc(/C=N/NC(=O)CN(c2cccc(Cl)c2Cl)S(C)(=O)=O)cc1 | u | 29.1µM* | -104.4% | u | u | -11.3%
O=C(c1cnn2c(C(F)F)cc(-c3ccccc3)nc12)N1CCCCC1c1cccnc1 (stereo not given) | -8.3 | 14.6µM* | -5.1% | u | -18.7% | 35.7%
O=C(c1ccc2c3c(cccc13)C(=O)N(O)C2=O)N1CCCCC1 | -11.4 | 8.2µM* | -13.0% | 7.31µM* | 0.0% | -2.3%
SMILES | IL1B secr inh | DT40 TDP1 CPT | HepG2 viability | DT40 TDP1 no CPT | TGFb inhibitor | ASM inhibitor
CCN(CC)CCNC(=O)c1cc2c(-c3cccc(OC)c3)nn(C)c2s1 | -79.5* | u | -15.4% | u | 7.9% | -0.1%
Cc1ccc(S(=O)(=O)/N=C(/Nc2ccc(F)cc2F)c2ccccc2)cc1 | -9.9 | -4.2% | 1.1% | 5.2% | 5.4% | -2.4%
Cc1ccc(CNC(=O)CCCN2C(=O)CCn3nc(-c4cn(C)c5ccccc45)cc32)cc1 | x | -8.1% | -5.0% | -1.3% | -4.8% | x
CCCCNc1c(-c2ccc(SC3CCCCC3)c(OC)c2)nc2ccc(Cl)cn12 | -19.3 | u | -1.4% | 16.4µM* | -17.5% | 184.2%
COC(=O)[C@]1(C)CCC[C@@]2(C)C3CC[C@@]4(C)C[C@]3(CCC21)CC(=O)N4Cc1ccc(OC)cc1 (stereo not given in full) | u | 11.6µM* | -28.7% | 6.51µM* | u | 0.0%
CCOCc1c(C(=O)Nc2ccccc2N2CCN(C)CC2)oc2ccccc12 | -57.5* | 8.2µM* | -35.6% | 10.3µM* | -11.2% | -0.3%
COc1ccc(C2CC(c3ccc(C)o3)=NN2C(C)=O)cc1 (stereo not given) | -0.6 | 7.5% | 1.0% | -16.2% | 2.5% | 3.1%
Cc1ccc(S(=O)(=O)N(CC(O)CN2CCOCC2)c2cccc([N+](=O)[O-])c2)cc1 (stereo not given) | 0.0 | -8.7% | -14.6% | -4.8% | -19.5% | -4.4%
COc1ccccc1/C=N/NC(=O)c1ccccc1Cl | -67.2* | 10.8% | 5.2% | 7.0% | -17.5% | 4.4%
Cc1cccc(N(Cc2ccccc2)C(=O)c2ccc(C)c(S(=O)(=O)N3CCOCC3)c2)c1 | 0.0 | 16.4µM* | -16.6% | 13µM* | -29.3% | -1.9%
CCC(c1nnnn1-c1ccc2c(c1)OCCO2)N1CCN(Cc2c(F)cccc2Cl)CC1 (stereo not given) | u | u | x | 23.1µM* | x | x
CC(C)NS(=O)(=O)c1ccc(NC(=O)C(C)Oc2ccc(C(=O)c3ccccc3)cc2)cc1 (stereo not given) | 10.5 | 23.1µM* | -26.3% | 18.4µM* | u | x
